The whole screen tested about 52,000 compounds, of which about 4,300 (8.3%) were called active. For the sample, actives were picked, then their nearest neighbours and some compounds at random. Values without a mark were called inactive. No stated cut-off is given here; in the data, active means survival mostly below about 52% (no sharp cut-off); inactive means mostly above about 56%.
tested on: DeltatarO mutant; assay: growth inhibition of S. aureus wild type versus tarO mutant, primary screen, teichoic acid synthesis inhibitors, RN4220, OD600 (AID 463173); conditions: OD600, 18 h, stronger effect = lower value, screened at 18.75 µg/mL (by protocol)

First: CC(CNC(=O)CCc1cn(Cc2ccccc2Cl)c2ccccc12)c1ccccc1 (configuration not stated)
Second: O=C(Cn1c2ncccc2c(=O)n1-c1ccccc1)NCc1ccccc1Cl
The survival of the first is lower: 66% for the first, 68% for the second.

First: Cc1nn(-c2ccccc2)c(Cl)c1C(N)=O
Second: CCOC(=O)c1cnc(SC)nc1Nc1ccccc1
The survival of the first is lower: 73% for the first, 84% for the second.

Going from COc1cc2c(-c3cc(Br)ccc3O)nc3c(c(C)nn3-c3ccccc3)c2cc1OC to COc1ccc(/C=C/c2noc(-c3ccccc3O)n2)cc1OC, the survival rises from 77% to 130%.

Compared with Oc1ccccc1-c1nc(/C=C/c2ccccc2Cl)no1, Cc1ccccc1Nc1nc(N)c(C(=O)c2ccccc2Cl)s1 is higher in survival: 67% for the first, 92% for the second.

First: CCc1ccc(C2CC(=O)c3c([nH]c(C(=O)OCC4CCCCC4)c3C)C2)cc1 (configuration not stated)
Second: COc1ccc(NC(=O)CN2C(=O)COc3ccc(S(=O)(=O)NC4CCCC4)cc32)cc1OC
The survival of the first is higher: 89% for the first, 75% for the second.

First: Cc1c(C(=O)N2CCCCCC2)c(S(=O)(=O)Nc2ccc(OC(F)(F)F)cc2)c(C)n1C
Second: CCOC(=O)c1sc2ccccc2c1S(=O)(=O)Nc1cccc(C(F)(F)F)c1
The survival of the first is higher: 113% for the first, 63% for the second.

Compared with CCOc1ccc(C(=O)Nc2cc(-c3nc4cc(OC)ccc4o3)ccc2C)cc1[N+](=O)[O-], COc1ccc(OC)c(NC(=O)c2ccc3c(c2)c(C)c(C)n3Cc2ccc(F)cc2)c1 is higher in survival: 62% for the first, 122% for the second.

First: CCOC(=O)c1ccc2nc(C)cc(Nc3ccc(OC(C)C)cc3)c2c1
Second: CCOC(=O)c1cnc2cc(C(F)(F)F)ccc2c1Nc1cc(C)ccc1OC
The survival of the first is higher: 133% for the first, 71% for the second.

Going from CCOC(=O)c1ccc(Nc2ncnc3c2cnn3-c2cccc(Cl)c2)cc1 to CCOC(=O)c1cnc(NCc2ccc(Cl)cc2)c2ccccc12, the survival rises from 75% to 91%.

First: CCOC(=O)c1cnc2cc(C(F)(F)F)ccc2c1N1CCN(c2ccc(F)cc2)CC1
Second: O=C(c1cnn(-c2ccc(F)cc2)c1-n1cccc1)N1CCN(c2cccc(Cl)c2)CC1
The survival of the first is lower: 57% for the first, 70% for the second.

Compared with CCOC(=O)c1cnc2c(Cl)cc(Cl)cc2c1Nc1cc(C(=O)O)ccc1C, CCOC(=O)c1cnc2c(Cl)c(Cl)ccc2c1Nc1ccc(N(C)C)cc1 is higher in survival: 60% for the first, 80% for the second.

Going from CCOC(=O)c1cnc2c(C(F)(F)F)cccc2c1Cl to CCOC(=O)c1noc2ncnc(Nc3cccc(C(F)(F)F)c3)c12, the survival rises from 82% to 92%.

First: CCOc1ccc(NC(=O)c2c(NCc3cc(OC)c(OC)cc3OC)sc3c2CCCC3)cc1
Second: CCOc1ccc(NC(=O)CSc2nnnn2C2CCCC2)cc1
The survival of the first is higher: 74% for the first, 68% for the second.

Compared with CCOC(=O)C1CCCN(S(=O)(=O)c2ccc(N3CCCCS3(=O)=O)cc2)C1 (configuration not stated), CCCNC(=O)CN1C(=O)COc2ccc(S(=O)(=O)N3CCC(C)CC3)cc21 is higher in survival: 55% for the first, 121% for the second.

Going from CCOc1ccccc1CNC(=O)c1ccc2nc(CCc3ccccc3)oc2c1 to CCOC(=O)c1cnc2c(ccc3ccccc32)c1Nc1ccccc1O, the survival falls from 83% to 69%.

Going from Cc1cccc(C(=O)NCC(=O)OCc2cc(=O)n3nc(CC(C)C)sc3n2)c1 to CCCOc1ccc(CNC(=O)C(CC)n2nc(C)c3sc4ccccc4c3c2=O)cc1 (configuration not stated), the survival falls from 105% to 69%.

Going from Cc1ccc(NC(=O)CCCn2c(=O)c3cccn3c3cccnc32)cc1C to Cc1ccc(C(=O)Nc2ccc(NC(=O)c3cccs3)cc2)cc1C, the survival falls from 79% to 66%.

Compared with CC(C)n1c(C(=O)OC(C(=O)NCc2ccco2)c2cccnc2)cc2sccc21 (configuration not stated), CCOC(=O)c1cnc2c(OC)cccc2c1Nc1cccc(O)c1 is lower in survival: 88% for the first, 61% for the second.

Going from CCCOc1ccc(Nc2nc(SC)ncc2C(=O)OCC)cc1 to CCOC(=O)c1noc2ncnc(Nc3cccc(OC)c3)c12, the survival rises from 65% to 73%.

Going from COc1cc(NC(=O)C2CCN(c3nnc(C)c4c(C)n(-c5ccccc5)nc34)CC2)cc(OC)c1 to Cc1cccc(C)c1-n1ncc(C(=O)N2CCN(c3ccccn3)CC2)c1C1CCN(C(=O)OC(C)(C)C)CC1, the survival falls from 87% to 81%.

First: Cc1ccc(-n2nc(C(=O)N3CCN(c4ccccc4F)CC3)c3c4ccccc4n(C)c3c2=O)cc1
Second: CCc1nn(CC(=O)N2CCN(c3cccc(C)c3C)CC2)c(=O)c2cc3sccc3n12
The survival of the first is lower: 88% for the first, 134% for the second.

Going from O=C(NCCS(=O)(=O)N1CCN(c2cccc(Cl)c2)CC1)C(c1ccccc1)c1ccccc1 to Cc1ccc(C2=NN(CC(=O)NCCc3ccc(Cl)cc3)C(=O)CC2)cc1, the survival rises from 72% to 117%.

First: Cc1ccc(CNCC(C)O)s1 (configuration not stated)
Second: COCCNc1oc(-c2ccc(COc3ccc(OC)cc3)o2)nc1C#N
The survival of the first is lower: 73% for the first, 79% for the second.

Compared with CCn1c(C)c(C2N3CC4(C)CN2CC(CC)(C3)C4=O)c2ccccc21 (configuration not stated), COc1cccc(C(=O)c2sc(Nc3ccc(F)c(Cl)c3)nc2N)c1 is lower in survival: 108% for the first, 55% for the second.

COc1ccc(/C=C/c2nc(-c3ccccc3O)n(-c3ccccc3)n2)cc1OC was tested, and the survival was 13% (active).
In the case of Oc1ccccc1-c1nc(/C=C/c2ccccc2Cl)nn1-c1ccccc1, the survival is reported as 14% (active).
CCOC(=O)c1cnc2c(C)cccc2c1Nc1ccc(OC(C)C)cc1 was tested, and the survival was 2% (active).
CCOC(=O)c1cnc2cc(C(F)(F)F)ccc2c1Nc1ccc(F)cc1F was tested, and the survival was 2% (active).
For CCCOC(=O)c1ccc(Nc2c(C(=O)OCC)cnc3c(C)cc(Cl)cc23)cc1, the survival was 11% (active).
For CCOC(=O)c1cnc2c(C(F)(F)F)cccc2c1Nc1cccc(C(=O)OC)c1, the survival was 14% (active).
In the case of CCOC(=O)c1cnc2c(ccc3ccccc32)c1Nc1ccc(Cl)cc1, the survival is reported as 23% (active).
In the case of CCOC(=O)c1cnc2c(ccc3ccccc32)c1Nc1ccc(OCC)cc1, the survival is reported as 5% (active).
For CCOC(=O)c1cnc2c(ccc3ccccc32)c1Nc1ccc(C(C)=O)cc1, the survival was 1% (active).
CCOC(=O)c1cnc2c(ccc3ccccc32)c1Nc1ccc(OC)c(OC)c1 was tested, and the survival was 7% (active).
For CCOC(=O)c1cnc2c(ccc3ccccc32)c1Nc1cccc(OC)c1, the survival was 29% (active).
For CCOC(=O)c1cnc2c(ccc3ccccc32)c1Nc1cccc(C(F)(F)F)c1, the survival was 36% (active).
In the case of CCOC(=O)c1cnc2c(ccc3ccccc32)c1Nc1ccc(N(C)C)cc1, the survival is reported as 0% (active).
CCOc1ccc(Nc2nc(N)c(C(=O)c3ccccc3Cl)s2)cc1 was tested, and the survival was 0% (active).

From PubChem BioAssay AID463173 (ICCB-Longwood Screening Facility, Harvard Medical School, 2010)
